HT1080-NT tox = qHTS for induction of synthetic lethality in tumor cells producing 2HG: qHTS for the HT-1080-NT fibrosarcoma cell line; HT-1080-NT fibrosarcoma viability, CellTiter-Glo ATP luminescence, 48 h; AID 686970, 2013; Potency, µM (highest dose often 46.1 µM), hits mostly cytotoxic; 1.6% of 360,000 active;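 note: NT is the 2HG producing partner of a matched IDH1 knockdown line; nearly all actives have a fitted effect of over 55% in size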
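Compounds were tested in concentration-response format on HT-1080-NT cells for 48 hours at 37 degrees C. Cell viability came from CellTiter-Glo luminescence; curves were classified by r2, response magnitude and activity.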
IL-1B inflam inh = qHTS for Inhibitors of Inflammasome Signaling: IL-1-beta AlphaLISA Primary Screen | THP-1 LPS/ATP IL-1B secretion, AlphaLISA, 16 h; hits give low values | activity change, % at 57.5 µM | 4.7% of 360,000 active; in the data active = activity change below about -50%; inconclusive = mostly about -30% to -49%
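Secreted IL-1B measured by AlphaLISA bead assay after 16 h compound exposure of THP-1 cells; compounds (final up to 57.5 uM) added 1 h before LPS (250 ng/mL) and ATP (1.25 mM) stimulation; lower signal means less secretion.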
DT40 TDP1 CPT = qHTS for Inhibitors of human tyrosyl-DNA phosphodiesterase 1 (TDP1): qHTS in cells in presence of CPT. Potency, µM (highest dose often 46.2 µM), actives largely listed as inhibitors. 12% of 420,000 active. AID 686979, 2013. chicken DT40 Tdp1-/-;hTDP1 cells + 20 nM CPT, ATP luminescence, 48 h; note: nearly all actives have a fitted effect of over 55% in size
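Cell growth measured by CellTiter-Glo luminescence after a minimum 48 h, 37 C compound exposure with 20 nM CPT in Tdp1-knockout DT40 cells stably expressing hTDP1, seeded 400/well; qHTS titration format.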
HT1080 IDH1KD tx = qHTS for induction of synthetic lethality in tumor cells producing 2HG: qHTS for the HT-1080-IDH1KD cell line | 2% of 360,000 active | Potency, µM (series often up to 46.1 µM), usual class: cytotoxic | HT-1080 IDH1 knockdown viability, ATP luminescence, 48 h
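Knockdown cells (IDH1KD HT-1080) received compounds 2 h after plating at 750 cells/well and were kept 48 h at 37 °C in 5% FBS RPMI. A CellTiter-Glo luminescence read gave % activity for curve fitting.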
DT40 TDP1 no CPT = qHTS for Inhibitors of human tyrosyl-DNA phosphodiesterase 1 (TDP1): qHTS in cells in absence of CPT. DT40 Tdp1-/- hTDP1 cells, no CPT, ATP luminescence, 48 h. Potency, µM (top dose mostly 46.2 µM), usual class: inhibitors. 15% of 420,000 active; note: nearly all actives have a fitted effect of over 55% in size
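Readout: luminescence from CellTiter-Glo after 30 min in the dark at RT. Cells: DT40 Tdp1-/- with stable hTDP1, 400/well. Exposure: compounds alone, ≥48 hr, 37 °C.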
Numbers stand for hits; n = inactive; u = inconclusive; x = no result shown; [ ] = dose if it differs, or a comment. Compounds with a hit are over-represented: about 19% of the library has one in this group of screens. Unless noted, calls come from the whole dose curve; as a rule, active = well fitted curve in the direction sought with a large enough effect; inconclusive = small, poorly fitted or top-dose-only effect, or another doubt; inactive = no such curve, though single readings can be large; an effect the other way counts as inactive or inconclusive.

SMILES	HT1080-NT tox	IL-1B inflam inh	DT40 TDP1 CPT	HT1080 IDH1KD tx	DT40 TDP1 no CPT
Cc1ccc(N2CCOCC2)c2c1C(=O)c1ccccc1C2=O	n	u	u	u	16.4µM
Cc1onc(C(=O)Nc2c(C)n(C)n(-c3ccccc3)c2=O)c1[N+](=O)[O-]	n	n	n	n	n
COc1cc(Br)c(C2CC(=O)Nc3cc(OC)c(OC)c(OC)c32)cc1OC (configuration not stated)	x	x	n	x	u
Cc1sc2ncn(CC(=O)N3CCN(c4ccc(F)cc4)CC3)c(=O)c2c1S(=O)(=O)N1CCOCC1	n	n	n	n	u
O=C(NCCc1nnc2n1CCN(Cc1ccccn1)CC2)c1ccc(F)cc1	x	x	n	x	n
Nc1ncnc2c1c(-c1ccc(Oc3ccccc3)cc1)cn2C1CCCC1	23µM	n	u	21µM	18µM
COc1cccc(Nc2nc(-c3sc(NC(=O)c4ccco4)nc3C)cs2)c1	n	n	u	n	23µM
O=C1CCC(=O)N1c1ccccc1-c1ccccc1	n	n	n	n	n
CC(C)C(=O)NCC1CCC2(CCN(Cc3ccc(-c4cccc(Cl)c4)o3)CC2)O1 (configuration not stated)	x	x	n	x	u
O=C(NCCCN1CCN(c2ccc(F)cc2)CC1)c1sc2ncccc2c1-n1cccc1	x	x	16µM	x	u
CN1CCc2c(sc3nc(SCC(N)=O)n(-c4ccc(Cl)cc4)c(=O)c23)C1	n	n	u	n	23µM
Cc1ccc(OCC(=O)Nc2c3c(nn2C(C)(C)C)CS(=O)(=O)C3)cc1	n	n	n	n	n
Cc1ccc(NC(=O)CN(C)C(C)C(=O)Nc2ccc(S(=O)(=O)N3CCCC3)cc2)cc1 (configuration not stated)	n	n	18µM	n	23µM
CCOc1ccc2nc(COC(=O)c3cccc([N+](=O)[O-])c3)c(C(C)=O)[n+]([O-])c2c1	n	n	n	n	n
Cc1ccc(S(=O)(=O)CC(=O)N2CCCCCC2)cc1	n	n	n	n	n
CC(C)(C)C(=O)/C=c1\s/c(=C\c2ccc(-c3ccc([N+](=O)[O-])cc3)o2)c(=O)n1CC(=O)NC(N)=O	n	n	u	n	23µM
COc1ccc(-c2cn3nc(N4CCCC(C(=O)Nc5ccccc5F)C4)sc3n2)cc1 (configuration not stated)	x	x	21µM	x	15µM
CCN(CC)C(=O)CSc1nc2cc3c(cc2c(=O)n1CCCCCC(=O)NCCc1ccc(OC)c(OC)c1)OCO3	x	x	15µM	x	15µM
COC(=O)c1sc2cc([N+](=O)[O-])cc(SCC(C)C)c2c1N	n	n	n	n	n
O=C(Nc1ccccc1-c1ccccc1)C1CCCC1	u	n	6.51µM	u	6.51µM
CCN(c1ccccc1)S(=O)(=O)c1cccc(C(=O)Nc2ccc(C)cn2)c1	n	n	u	n	n
CCOC(=O)c1sc(NC(=O)Nc2cccc(Cl)c2)cc1C	u	-76.0	10.3µM	u	9.2µM
C/C(=N\Nc1ccc([N+](=O)[O-])cc1)c1ccc(O)cc1	u	-61	u	u	u
COc1cccc(CNC(=O)CCC2CCCN(C(=O)c3cc(C4CC4)[nH]n3)C2)c1 (configuration not stated)	n	n	u	n	n
CCOc1ccc(NC(=O)c2ccccc2NC(=O)CNC2CCCC(C)C2C)cc1 (configuration not stated)	n	n	15µM	n	7.3µM
Cc1ccccc1C(=O)N1CCC(C(=O)Nc2sccc2C(N)=O)CC1	n	n	n	n	n
CCOCCc1nn2c(=O)cc(COC(=O)COc3ccc(C)c(C)c3)nc2s1	x	x	n	x	u
COc1cc(C(=O)N(CCCN(C)C)c2nc3c(OC)cccc3s2)cc(OC)c1OC	x	x	u	x	21µM
Cc1cc(S(=O)(=O)N2CCCC2)ccc1OCC(=O)N1CCOCC1	n	n	n	n	n
